Shown are actives, neighbours in structure and some others; about 5.7% of the full set was active somewhere.
D3 ag – activates the human D3 dopamine receptor | P35462 | max activation, % | AID 652048 | D3R DiscoveRx beta-arrestin cells, luminescence, 90 min | hit rate 0.58% among 410,000; in the data active = max activation above about 30%; also: 0% is about no effect
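Agonist mode: compounds and dopamine controls were applied to plated cells for 90 min at 37 degrees C after an overnight attachment at 1500 cells/well. Luminescent read-out followed 30 - 60 minutes at room temperature with DiscoveRx detection reagent.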
GLP-1R agonist – agonists of human GLP-1 receptor; Potency, µM (highest dose often 45.6 µM), without a hit: top-dose activation, most hits filed as activators; hit rate 0.007% among 380,000; HEK293 GLP-1R CRE-luciferase, luminescence, 4-6 h; cells express a hypersensitive GLP-1R form; AID 624172; also: potency is read from the fitted curve at half-maximal effect; % of control where 0% means no effect
DRD3 antagonist – blocks the human D3 dopamine receptor; P35462; D3R cells, DiscoveRx beta-arrestin luminescence, antagonist mode; hits give low values; max response, negative = inhibition, %; hit rate 2.5% among 360,000; in the data active = max response below about -50%; inconclusive = no clear call, values can overlap the other calls; also: % is scaled to controls: 0 for no effect and ±100 for the full control effect
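Cells expressing the human receptor were seeded at 1500 cells/well, incubated overnight at 37 degrees C in 5% CO2, then exposed to library compounds with dopamine controls for 90 minutes at 37 degrees C before luminescent detection.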
ClpP mod – qHTS Assay for Activators of ClpP; ATP-dependent Clp protease proteolytic subunit (Bacillus subtilis (strain 168)), P80244; purified B. subtilis ClpP, FRET peptide cleavage, 20 min; Potency, µM (highest dose often 57.5 µM), without a hit: at the highest dose activity change, negative = active; hit rate 1.9% among 340,000; AID 651965, 2013; active = well fitted falling curve with a large enough effect; inconclusive = small, poorly fitted or top-dose-only effect; inactive = no such curve, though single readings can be large or run the other way; also: potency is read from the fitted curve at half-maximal effect; the source files actives as falling curves though it sought activators and does not explain the sign; nearly all actives have a fitted effect of over 65% in size
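Buffer: 100 mM Tris/HCl pH8, 100 mM KCl, 0.05% low protease BSA, 2.5% glycerol, 0.01% Tween-20. ClpP 10 microg/mL final; 20 min RT; delta FRET normalized to ADEP and DMSO controls.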
GLP-1R inv ag – acts as inverse agonist at human GLP-1 receptor | P43220 | HEK293 GLP-1R CRE-luciferase, luminescence, 24 h; GLP-1R form is constitutively active | Potency, µM (doses to about 38.3 µM), without a hit: at the highest dose activity change, negative = inhibition, hits mostly inhibitors | hit rate 1.6% among 410,000 | AID 624417; also: potency is read from the fitted curve at half-maximal effect; % is scaled to controls: 0 for no effect and ±100 for the full control effect; nearly all actives have a fitted effect of over 55% in size
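Luminescence readout: a drop in cAMP-driven luciferase signal flags inverse agonism at a constitutively active GLP-1R stably expressed in HEK293. Compound exposure lasted 24 hr at 37 deg C, 5% CO2.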
HEK293 tox – cytotoxicity counter-screen for GLP-1 receptor inverse agonists; HEK293 cAMP-luciferase reporter cells, luminescence, 24 h; Potency, µM (doses to about 38.3 µM), for inactives: at the top dose activity change, negative = inhibition, actives largely listed as inhibitors; hit rate 0.13% among 410,000;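 also: loss of luciferase light is scored as toxicity; potency is read from the fitted curve at half-maximal effect; % is scaled to controls: 0 for no effect and ±100 for the full control effect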
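Luminescence readout: signal drop marks cytotoxicity. Plated cells grew 12 h at 37 °C, 5% CO2, received 23 nL compound for 24 h, then got luciferase reagent, read after 12 min at RT.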
Starred values were filed as active, the others as inactive; ! = not active in a repeat. Unless noted, calls follow the shape of the dose curve; as a rule, active = well fitted curve in the direction sought with a large enough effect; inconclusive = small, poorly fitted or top-dose-only effect, or another doubt; inactive = no such curve, though single readings can be large; an effect the other way counts as inactive or inconclusive.

Screening CCOC(=O)[C@]12CCC=C1N(Cc1ccco1)C(=O)[C@H](CC(=O)NCCCCc1ccccc1)C2 returned D3 ag 4, GLP-1R agonist 3%, DRD3 antagonist -5, ClpP mod -3%, GLP-1R inv ag inconclusive and HEK293 tox 3%.
`COc1ccc2cc(C#N)c(NC(C)C)nc2c1` gave D3 ag 3, GLP-1R agonist 0%, DRD3 antagonist 4, ClpP mod 22µM*, GLP-1R inv ag 3% and HEK293 tox 16%.
Screening COCCNc1nc(NCCN2CCNC2=O)c2sc(-c3ccccc3)cc2n1 returned D3 ag -5, GLP-1R agonist 6%, DRD3 antagonist -8, ClpP mod 4%, GLP-1R inv ag inconclusive and HEK293 tox -5%.
For CCC1CCCCN1CCCNC(=O)C1CCN(Cc2nc(-c3ccc(Cl)cc3)oc2C)CC1 (stereo not given) the results were D3 ag 2, GLP-1R agonist -7%, DRD3 antagonist -22, ClpP mod -8%, GLP-1R inv ag 13µM* and HEK293 tox 5µM*.
Screening O=C(NCCCN1CCN(c2ccc(F)cc2)CC1)c1ccc2nc(Cc3ccccc3)oc2c1 returned D3 ag -22, ClpP mod -2%, GLP-1R inv ag inconclusive and HEK293 tox 0%.
`O=C(c1ccccc1)c1sc(N2CCCCCC2)nc1-c1ccccc1` gave D3 ag -6, GLP-1R agonist 12%, DRD3 antagonist -6, ClpP mod -2%, GLP-1R inv ag 5µM* and HEK293 tox 97%.
For C=CCNCC#CCOc1ccc(OC)cc1 the results were D3 ag -5, GLP-1R agonist 9%, DRD3 antagonist -62*, ClpP mod -4%, GLP-1R inv ag -13% and HEK293 tox -10%.
For CN1CCCN=C1/C=C/c1cccs1 the results were D3 ag 0, GLP-1R agonist 1%, DRD3 antagonist -58*, ClpP mod inconclusive, GLP-1R inv ag 3% and HEK293 tox 3%.
COC(=O)C1=C(C)N(Cc2ccccc2)C(=NCc2ccccc2)N[C@H]1c1cccc(C(F)(F)F)c1 was read as D3 ag 33*, GLP-1R agonist -12%, DRD3 antagonist 22, ClpP mod -1%, GLP-1R inv ag inconclusive and HEK293 tox inconclusive.
Screening Cn1c(=O)n(C)c2cc(N3CCCCC3)c(NC(=O)c3ccc(Cl)cc3)cc21 returned D3 ag -8, ClpP mod -5%, GLP-1R inv ag 2% and HEK293 tox 13%.
`C=CCc1ccccc1OCC(O)CN1CCN(Cc2ccc3c(c2)OCO3)CC1` (stereo not given) gave D3 ag -7, GLP-1R agonist 2%, DRD3 antagonist -89*!, ClpP mod 1%, GLP-1R inv ag inconclusive and HEK293 tox -19%.
`COC(=O)c1ccc(NC(=O)CN2CCN(c3ccccc3)CC2)cc1` gave D3 ag 33*, GLP-1R agonist 3%, DRD3 antagonist -25, ClpP mod 1%, GLP-1R inv ag 1% and HEK293 tox 7%.
`CCC(CC)C(=O)Nc1cccc(/C(C)=N/NC(=O)c2c(Br)cnn2C)c1` gave D3 ag 0, GLP-1R agonist 3%, DRD3 antagonist -51*, ClpP mod -3%, GLP-1R inv ag -1% and HEK293 tox -20%.
Screening CCc1nc2cccnc2n1-c1ccc(CC(=O)Nc2ccccc2Cl)cc1 returned D3 ag 0, ClpP mod -3%, GLP-1R inv ag 3% and HEK293 tox 11%.
COc1ccccc1N(C)S(=O)(=O)c1ccc(Cl)c(C(=O)NCC2(N(C)C)CCCCC2)c1 was read as D3 ag -2, GLP-1R agonist 9%, DRD3 antagonist -21, GLP-1R inv ag inconclusive and HEK293 tox -6%.
Screening Cn1c(N)c(C(=O)Nc2cccc(Cl)c2)c(=O)n(C)c1=O returned D3 ag 3, GLP-1R agonist 6%, DRD3 antagonist 20, ClpP mod 1%, GLP-1R inv ag 5% and HEK293 tox 2%.
`CCOC(=O)N1CCN(c2ccccc2OC)CC1` gave D3 ag 5, GLP-1R agonist -1%, DRD3 antagonist 4, ClpP mod 0%, GLP-1R inv ag 19% and HEK293 tox -8%.
For Oc1ccc(Cl)cc1C=Nc1ccc2c3c(cccc13)CC2 the results were D3 ag 9, GLP-1R agonist 6%, DRD3 antagonist inconclusive, ClpP mod 0%, GLP-1R inv ag -21% and HEK293 tox 0%.
Screening COc1ccc(CNC(=O)C2CCN(S(=O)(=O)c3ccc(N4CCCC4=O)cc3)CC2)cc1 returned D3 ag 0, GLP-1R agonist -4%, DRD3 antagonist 62, ClpP mod 1%, GLP-1R inv ag 17% and HEK293 tox -15%.
For CNC(=S)NNC(=O)CCn1nc(C)c(Br)c1C the results were D3 ag -23, GLP-1R agonist -9%, DRD3 antagonist inconclusive, ClpP mod -3%, GLP-1R inv ag 0% and HEK293 tox -11%.
`COc1ccc(C(CCN2CCN(c3ccccc3)CC2)c2c(OC)cc(OC)c3c(-c4ccccc4)cc(=O)oc23)cc1` (stereo not given) gave D3 ag -1, GLP-1R agonist 16%, DRD3 antagonist -53*, ClpP mod -10%, GLP-1R inv ag -4% and HEK293 tox -6%.
COc1ccc([C@H]2N[C@]3(CCCN(Cc4ccc(C(F)(F)F)cc4)C3=O)[C@H]3C(=O)N(C)C(=O)[C@@H]23)cc1 was read as D3 ag -1, GLP-1R agonist -4%, DRD3 antagonist -9, ClpP mod 2%, GLP-1R inv ag -28% and HEK293 tox -1%.
For C[C@H]1CN([C@@H](C)CO)C(=O)CCCn2nncc2CO[C@H]1CN(C)S(=O)(=O)c1ccc(C#N)cc1 the results were D3 ag 4, GLP-1R agonist -3%, DRD3 antagonist -16, ClpP mod 1%, GLP-1R inv ag 12% and HEK293 tox 6%.
`CSc1cccc(CN2CCC(CO)(Cc3cccc(C(F)(F)F)c3)CC2)c1` gave D3 ag -18, GLP-1R agonist 13%, DRD3 antagonist inconclusive, GLP-1R inv ag inconclusive and HEK293 tox inconclusive.
`C=CCn1c(SCC(=O)c2cc(C)n(C(C)COC)c2C)nc2sc(C)c(C)c2c1=O` (stereo not given) gave D3 ag 60*, GLP-1R agonist 0%, DRD3 antagonist 20, ClpP mod -3%, GLP-1R inv ag inconclusive and HEK293 tox -16%.
`O=C(Nc1ccccc1)C1Cc2c(-c3ccccc3Oc3ccccc3)ccnc2O1` (stereo not given) gave D3 ag 9, GLP-1R agonist -7%, DRD3 antagonist -9, ClpP mod -4%, GLP-1R inv ag inconclusive and HEK293 tox 0%.
